This note sets out measurements from PubChem BioAssay (NCI).

Compounds without any hit were thinned out: in the full panel of roughly 83,000, 20% have a hit.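 Cells were grown in 96-well plates and exposed to the test compound at a single concentration for 48 hours; results are reported as percent growth, with values below 10 considered active.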 Unmarked numbers belong to inactive results. Activity calls are given as the source filed them.

Assay in all cases: NCI-60 one-dose screen, 48 h (100 = growth as untreated, 0 = no growth, -100 = all killed)
Holding throughout (conditions): 10 µM unless noted

Experiment [1] has as its system HT29 colon.
For experiment [2], the system named is SNB-75 CNS.
In experiment [3] the test system is SNB-19 CNS.
The test system of experiment [4] is U251 CNS.
Experiment [5] has as its system PC-3 prostate.
For experiment [6], the system named is SK-MEL-5 melanoma.
Experiment [7] concerns UACC-62 melanoma.
For experiment [8], the system named is LOX IMVI melanoma.
The test system of experiment [9] is SK-MEL-28 melanoma.
In experiment [10] the test system is SK-MEL-2 melanoma.
Experiment [11] has as its system SN12C renal.
Experiment [12] relates to UO-31 renal.
In experiment [13] the test system is TK-10 renal.
Experiment [14] concerns ACHN renal.
The subject of experiment [15] is CAKI-1 renal.
Experiment [16] concerns A498 renal.
Experiment [17] relates to MOLT-4 leukemia.
Experiment [18] deals with SR leukemia.
In experiment [19] the test system is EKVX NSCLC.
For experiment [20], the system named is CCRF-CEM leukemia.

`CSc1nc2c(c(=O)[nH]1)C(c1ccc(Cl)cc1)C1=C(N2)/C(=C/c2ccc(Cl)cc2)CNC1` (configuration not stated): the growth was -36.6% (active) in [1]; 51.9% in experiment [2]; 46.8% in experiment [3]; -16.1% (active) in [4]; 42% in experiment [5]; 77.1% in experiment [6]. Also, the growth was 89.2% in experiment [7]; -61.3% (active) in experiment [8]; 87.9% in experiment [9]; 78.4% in experiment [10]; 39.7% in experiment [11]; 16.8% in experiment [12]. The growth in experiment [13] is 78.9%; in experiment [14], 72.5%; in [15], 76.8%; in experiment [16] it was 18.3%; in [17] it was 18.7%; in experiment [18], -16.2% (active).

In the case of `Cn1cnc([N+](=O)[O-])c1S(=O)(=O)Oc1ccc(Cl)cc1`, the growth in experiment [1] was -36.9% (active); in [2] it was 103%; in [3], 102%; in experiment [4] it was 85.4%; in [5], 90.8%; in [6], 95.4%. Moreover, the growth in [7] is 78.7%; in [8], 45.2%; in experiment [9], 97.4%; in [10], 90.6%; in experiment [19] it was 102%; in [11], 94.5%. Further, the growth is -82% (active) in experiment [12]; 96.1% in experiment [13]; -70.8% (active) in [14]; -65.1% (active) in experiment [15]; -49.8% (active) in experiment [20]; -0.321% (active) in [17]. Besides, the growth in [18] is 25.3%.

Turning to `NNC(=O)NO`, the growth in experiment [1] is 96%; in experiment [2], 85.9%; in [3] it was 108%; in experiment [4] it was 104%; in [5] it was 101%; in [6] it was 105%. Further, the growth was 106% in [7]; 97.7% in experiment [8]; 107% in [9]; 91.1% in experiment [10]; 106% in experiment [11]; 69.8% in experiment [12]. For the same compound, the growth was 94% in experiment [13]; 105% in [14]; 106% in [15]; 114% in experiment [16]; 95.8% in [20]; 91.6% in experiment [17]. The growth in [18] is 95.8%.

For the compound `COc1ccc(-c2nnc(COc3ccc(NC(=O)Nc4cc(C(F)(F)F)cc(C(F)(F)F)c4)cc3F)o2)cc1`, the growth in experiment [1] was 2.11% (active); in experiment [2] it was 16.7%; in [3] it was 14.4%; in experiment [4], 0.294% (active); in experiment [5] it was -12.8% (active); in [6] it was -21.4% (active). For the same compound, the growth was 16.4% in [7]; -15% (active) in [8]; 16.6% in experiment [9]; -32.9% (active) in [10]; 5.21% (active) in [11]; -4.7% (active) in [12]. The growth in experiment [13] is 15.3%; in [14] it was 11%; in experiment [15], 12.3%; in experiment [16] it was -1.78% (active); in experiment [17], 8.94% (active); in experiment [18] it was -13.2% (active).

For the compound `CCOC(Cc1c(N)[nH]c(=S)[nH]c1=O)OCC`, the growth in experiment [1] was 99.2%; in experiment [2] it was 96.7%; in experiment [3] it was 106%; in [4], 103%; in experiment [5], 95.3%; in [6], 95.5%. The growth in experiment [7] was 104%; in experiment [8], 95.3%; in experiment [9] it was 102%; in [10], 124%; in experiment [11] it was 110%; in [12] it was 86%. Besides, the growth was 108% in experiment [13]; 94.9% in experiment [14]; 104% in experiment [16]; 88% in [17]; 90.8% in experiment [18].

Take `COc1ccc(-c2cnnn2-c2cc(OC)c3c(c2)OCO3)cc1`: the growth is 1.26% (active) in experiment [1]; 23.1% in experiment [2]; 39.4% in experiment [3]; 3.74% (active) in experiment [4]; 4.25% (active) in [5]; 18.1% in [6]. Besides, the growth in experiment [7] was 26.8%; in experiment [8] it was 17.8%; in experiment [9], 55%; in experiment [10], 22.4%; in experiment [11], 36.8%; in experiment [12] it was 50%. Also, the growth was 40% in experiment [13]; 38.8% in [14]; 29.6% in experiment [15]; 0.869% (active) in [20]; 4.11% (active) in experiment [17]; -30.4% (active) in experiment [18].

For `O=[N+]([O-])c1ccc2c(c1)S(=O)c1cc([N+](=O)[O-])ccc1N2`, the growth is 95% in experiment [1]; 87.2% in [2]; 109% in experiment [3]; 105% in [4]; 88.6% in experiment [5]; 96.2% in [6]. In addition, the growth in experiment [7] is 93.5%; in [8], 102%; in [9] it was 104%; in experiment [10], 105%; in experiment [19], 112%; in experiment [11], 101%. Further, the growth in experiment [12] is 77.7%; in experiment [13], 110%; in experiment [14] it was 96.7%; in [15], 98.8%; in experiment [20] it was 98.9%; in [17], 93%. In experiment [18], the growth was 121%.

As for `c1cnc2n[nH]c(Nc3ncnc4c3sc3ncccc34)c2c1`, the growth in [1] was 95.4%; in experiment [2], 84%; in experiment [3], 101%; in [4], 97.1%; in [5], 104%; in experiment [6] it was 102%. In addition, the growth was 87.1% in [7]; 85.6% in experiment [8]; 99% in [9]; 103% in experiment [10]; 99.7% in [11]; 98.5% in experiment [12]. For the same compound, the growth in experiment [13] is 103%; in [14], 97.8%; in [15] it was 104%; in [16] it was 91.3%; in [20], 88.6%; in experiment [17] it was 97.9%. Also, the growth in experiment [18] was 101%.
